Compound activity deposited in PubChem by several laboratories.
Gli-Sufu block: blocks Gli-Sufu signaling in a luciferase reporter | Sufu-KO-LIGHT fibroblasts, Gli luciferase reporter luminescence | inhibition, % at 5 µM | hit rate 0.74% among 340,000;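 active means inhibition above about 55%, limit read from the data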;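 further: 0% = DMSO-treated cells and 100% = wells with medium but no cells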
MPTP inh: inhibitors of mitochondrial permeability transition pore. isolated mouse mitochondria, Ca2+ swelling absorbance, 30 min. inhibition, % at 10 µM. hit rate 1.4% among 360,000. AID 602449;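 active means inhibition of 50% or more, scaled per plate between neutral and stimulator controls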;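 further: 0% = DMSO wells given calcium and 100% = 1 mM EGTA wells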
Mdm2 MdmX PPI: human Mdm2/MdmX binding inhibition; O15151+Q00987; SaOS-2 split-luciferase Mdm2/MdmX complementation, luminescence; inhibition, % at 8 µM; hit rate 3% among 330,000; AID 485346;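 active means inhibition of at least 50% at 8 µM in the primary screen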
Beta apoptosis: beta cell apoptosis inhibition | INS-1E cytokine-induced death, ATP luminescence, 48 h; percent of positive-control rescue, neutral wells zero | protection from apoptosis, % (concentration not given with the values) | hit rate 0.8% among 300,000;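 active means Every replicate reaches about 75%, or at least half do and their mean reaches it too, limit read from the data; inconclusive means At least half of replicates reach the limit but their mean does not; inactive means Under half of replicates reach the limit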;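 further: 0% = cytokine-treated negative control wells and 100% = positive control rescue; higher means more ATP so stronger rescue from cytokine killing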
NR3A LBD binder: modulators (binders) of human NR3A ligand-binding domain; NR3A LBD differential scanning fluorimetry, Tm shift; 0% = protein alone, 100% = glycine-bound protein; Tm shift relative to glycine control, % at 25 µM; hit rate 2.5% among 340,000;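 active means melting temperature shift of at least 10% of the positive control shift, at one fixed dose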
CSC inhib: blocks cancer stem cells | AID 2717 | cancer stem cell-like cells viability, luminescence | inhibition, % at 7.5 µM | hit rate 1.1% among 300,000; in the data active means inhibition above about 75%; inconclusive means no clear call, values can overlap the other calls; tested in HMLE shEcad cells
Mdm2-MdmX conf: confirmation of human Mdm2/MdmX interaction inhibitors; shares compounds with Mdm2 MdmX PPI; Mdm2-MdmX binding, luminescent assay; inhibition, % at 8 µM; hit rate 55% among 10,000; AID 489028; in the data active means inhibition above about 40%
FLuc counter: inhibits full-length luciferase, flagging false Mdm2/MdmX hits; hit rate 77% among 6,200; inhibition, % at 8 µM; shares compounds with Mdm2 MdmX PPI; SaOS-2 full-length luciferase counterscreen, luminescence;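 active means mean inhibition at 8 µM reaching about 37%, which flags the compound as non-specific, limit read from the data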;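 further: p53-null SaOS-2 cells with luciferase driven by a doxycycline-inducible promoter; compound on cells about two nights before reading with doxycycline added after day one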
Starred values were filed as active, the others as inactive. Rows were chosen to be rich in hits. Some 6.6% of all compounds tested hit in one or more screens of this group.

`Cc1cc(-c2nnc(CSc3nnc(NC(=O)c4ccc(C(C)(C)C)cc4)s3)o2)ccc1[N+](=O)[O-]` gave Gli-Sufu block -24.8, MPTP inh 2.7, Mdm2 MdmX PPI 59.4*, Beta apoptosis 23.4, NR3A LBD binder 1.9, CSC inhib 2.5 and Mdm2-MdmX conf 6.8.
`Cc1cc(SCC(=O)Nc2ccc3[nH]c(=O)[nH]c3c2)nc2ccccc12` gave Gli-Sufu block -7.8, MPTP inh -0.3, Mdm2 MdmX PPI 87.5*, Beta apoptosis -7.4, NR3A LBD binder 2.4, CSC inhib 19.8 and Mdm2-MdmX conf -7.4.
CC(C)Cc1nc2oc3c(NCC(C)O)ncnc3c2c2c1CCCC2 (stereo not given) was read as Gli-Sufu block 15.5, MPTP inh 3.7, Mdm2 MdmX PPI 25.7, Beta apoptosis 0.3, NR3A LBD binder -3.9 and CSC inhib -6.8.
`O=C(Nc1ccc([N+](=O)[O-])cc1)c1nc[nH]c1C(=O)NC1CCCCC1` gave Gli-Sufu block -9.9, MPTP inh 3.7, Mdm2 MdmX PPI 66.6*, Beta apoptosis 62.8, NR3A LBD binder 6.1, CSC inhib 16.6 and Mdm2-MdmX conf 19.4.
COc1ccc(/C=N/NC(=O)c2nn(C)cc2Br)cc1CSCc1ccco1 was read as Gli-Sufu block -4.2, MPTP inh -0.2, Mdm2 MdmX PPI 1.7, NR3A LBD binder 1.5 and CSC inhib -2.4.
`C/C(=N/NC(=O)c1ccc(C)s1)c1cccc(NC(=O)COc2ccc(Cl)cc2C)c1` gave Gli-Sufu block -7.6, MPTP inh 5.2, Mdm2 MdmX PPI 88.8*, Beta apoptosis -1.9, NR3A LBD binder 6.3, CSC inhib 3.9 and Mdm2-MdmX conf -0.3.
O=C(Cc1ccccc1)NNc1c2ccccc2nc2ccccc12 was read as Gli-Sufu block -6.0, MPTP inh -2.0, Mdm2 MdmX PPI 8.5, Beta apoptosis 3.7, NR3A LBD binder -1.4 and CSC inhib -18.8.
`COc1cc(OC)c2cc(C(=O)N/N=C/c3ccccc3O)[nH]c2c1` gave Gli-Sufu block 26.4, MPTP inh 2.9, Mdm2 MdmX PPI 73.3*, Beta apoptosis 84.6*, NR3A LBD binder 36.6*, CSC inhib 71.2, Mdm2-MdmX conf 68.5* and FLuc counter 38.4*.
Cc1cc(N2CCN(C(C(=O)NC3CCCC3)c3ccc(-c4ccccc4)cc3)CC2)c2ccccc2n1 (stereo not given) was read as MPTP inh -1.0.
COC(=O)[C@@]1(Cc2ccccc2)[C@H]2C(=O)N(Cc3ccccc3)C(=O)[C@H]2[C@H]2CN=C(SCc3ccc(C)cc3)N21 was read as Gli-Sufu block 4.7, MPTP inh 0.6, Mdm2 MdmX PPI 57.8*, NR3A LBD binder 0.3, Mdm2-MdmX conf 65.5* and FLuc counter 46.4*.
For C[C@@H]1CN([C@H](C)CO)C(=O)c2cc(NC(=O)Nc3ccc(C(F)(F)F)cc3)ccc2O[C@H]1CN(C)S(=O)(=O)c1ccccc1 the results were Gli-Sufu block 22.5, MPTP inh 1.1, Mdm2 MdmX PPI 74.3*, Beta apoptosis 40.1, NR3A LBD binder 21.8*, CSC inhib 60.4 and Mdm2-MdmX conf 30.3.
CC1=C(C(=O)Nc2ccccc2)C(c2ccco2)C(C#N)=C(SCc2ccccc2)N1 (stereo not given) was read as Mdm2 MdmX PPI 42.2, Beta apoptosis 19.8 and CSC inhib inconclusive.
`CCN(CC)CCCN=C1N[C@@H](c2cccc(C(F)(F)F)c2)C(C(=O)OC)=C(C)N1CC` gave Gli-Sufu block 11.8, MPTP inh -0.3, Mdm2 MdmX PPI 99.6*, Beta apoptosis -0.6, NR3A LBD binder -0.2, Mdm2-MdmX conf 74.5* and FLuc counter 30.4.
CS(=O)(=O)N(CC(=O)N1CCCCCC1)c1ccc(Cl)cc1 was read as Gli-Sufu block 11.6, MPTP inh -0.4, Mdm2 MdmX PPI 24.8, Beta apoptosis -13.4, NR3A LBD binder 0.2 and CSC inhib -5.6.
Screening O=C1Cc2cc(S(=O)(=O)Nc3ccc(N4CCOCC4)cc3)ccc2N1 returned Gli-Sufu block 1.1, MPTP inh 0.2, Mdm2 MdmX PPI 1.8, Beta apoptosis 0.5, NR3A LBD binder -1.0 and CSC inhib -21.3.
Screening Cc1ccc2nc(C(F)(F)F)c(C#N)c(N)c2c1 returned Gli-Sufu block -8.3, MPTP inh 1.0, Mdm2 MdmX PPI 85.0*, Beta apoptosis -33.7, NR3A LBD binder -1.0, CSC inhib 23.3, Mdm2-MdmX conf 67.2* and FLuc counter 25.7.
For c1ccc(N2CCN(c3ncnc4sc5c(c34)CCC5)CC2)cc1 the results were Gli-Sufu block 7.3, MPTP inh -0.4, Mdm2 MdmX PPI 66.9*, Beta apoptosis -0.2, NR3A LBD binder -1.5, CSC inhib 13.5, Mdm2-MdmX conf 56.2* and FLuc counter 38.6*.
For Cn1cc([C@]2(O)C(=O)Nc3ccc(F)cc32)c2ccccc21 the results were MPTP inh 4.2.
For Cn1c(-c2ccccc2)cc2onc(-c3ccccc3)c2c1=O the results were Gli-Sufu block -25.2, MPTP inh 0.0, Mdm2 MdmX PPI 61.6*, Beta apoptosis 9.7, NR3A LBD binder -0.2, CSC inhib 6.2, Mdm2-MdmX conf 37.5 and FLuc counter 113.3*.
Screening CC(C)=CCC/C(C)=C/CNC(=O)C[C@H]1C[C@H](C(=O)N2CCOCC2)[C@@]2(CCC3CCCC3)c3[nH]c4cc(CCC(=O)N(C)C)ccc4c3CCN2C1=O returned Gli-Sufu block 3.6, MPTP inh -0.9, Mdm2 MdmX PPI 77.1*, NR3A LBD binder -5.7 and Mdm2-MdmX conf 20.6.
`COc1cccc(CN(C)C(=O)c2ccc(OCC(=O)N3CCOCC3)c(OC)c2)c1` gave Gli-Sufu block 6.4, MPTP inh -3.2, Mdm2 MdmX PPI 8.8, Beta apoptosis -2.9 and NR3A LBD binder -0.2.
For CC(=O)c1cccc(NC(=O)/C(=C/c2ccncc2)NC(=O)c2ccccc2)c1 the results were Gli-Sufu block 2.4, MPTP inh -1.3, Mdm2 MdmX PPI 0.5, Beta apoptosis -0.9 and NR3A LBD binder -1.6.
O=C(Cn1nc(-c2ccccc2)ccc1=O)Nc1ccc(NC(=O)c2ccccn2)cc1 was read as Gli-Sufu block -2.9, MPTP inh 1.2, Mdm2 MdmX PPI 83.4*, Beta apoptosis 15.4, NR3A LBD binder 1.6, CSC inhib 5.5 and Mdm2-MdmX conf 18.9.
Screening CC(=O)Nc1sc(C)c(C)c1C(=O)OCC(=O)N(Cc1ccccc1)C(C)C returned MPTP inh -1.7, Mdm2 MdmX PPI 5.1, Beta apoptosis 2.1, NR3A LBD binder 2.6 and CSC inhib -24.0.
`COc1cc(NC(=O)CCS(=O)(=O)c2ccc3c(c2)oc(=O)n3C)cc(OC)c1OC` gave Gli-Sufu block 4.5, MPTP inh 0.4, Mdm2 MdmX PPI 31.8, Beta apoptosis -3.2, NR3A LBD binder 0.3 and CSC inhib -2.1.
C(=C\c1ccccc1)/CN1CCN(C(CCc2ccccc2)c2nnnn2C2CCCC2)CC1 (stereo not given) was read as MPTP inh 2.8.
For COC(=O)c1cc(C)c(C)cc1NC1OC(CO)C(O)C1O (stereo not given) the results were Gli-Sufu block 6.7, MPTP inh 1.2 and NR3A LBD binder 1.3.
